Reference: the supplement of paper PMC11383364
± gives the standard deviation of the averaged measurements.

test system: SUM149; test: percent difference in area under dose-response curve of relative cell number, RPMI vs HPLM; higher = drug relatively more effective in HPLM than RPMI (negative = less effective in HPLM); conditions: treatment time: 72 h; dose range: 10-point, 1 nM to 20 µM; media compared: RPMI vs HPLM
Protocol: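 SUM149 triple-negative breast cancer cells, 500 cells/well in 384-well plates, were grown in RPMI or human plasma-like medium (HPLM) with 5% dialyzed FBS. They were pin-transferred with an anticancer plus metabolic-inhibitor library in 10-point dose series (20 µM to 1 nM). After 72 h, cells were fixed, stained with bisbenzimide and counted by Acumen plate cytometry. The AUC of relative survival vs dose was computed per medium, and the percent difference in AUC between RPMI and HPLM is reported.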

First: O=c1[nH]cc(F)c(=O)[nH]1 [5_Fluorouracil]
Second: O=c1cnn([C@@H]2O[C@H](CO)[C@@H](O)[C@H]2O)c(=O)[nH]1 [6_Azauridine]
The “percent difference in area under dose-response curve” value (from here on “percent difference in area”) of the first is lower: 0.782% for the first, 15.1% for the second.

Compared with COc1ccc(S(=O)(=O)Nc2cccnc2Nc2ccc(O)cc2)cc1, Cc1cnc(Nc2ccc(OCCN3CCCC3)cc2)nc1Nc1cccc(S(=O)(=O)NC(C)(C)C)c1 [Fedratinib] is lower in “percent difference in area” value: -6.35% for the first, -9.15% for the second.

Compared with CC[C@]1(O)C[C@@H]2CN(CCc3c([nH]c4ccccc34)[C@@](C(=O)OC)(c3cc4c(cc3OC)N(C)[C@H]3[C@@](O)(C(=O)OC)[C@H](OC(C)=O)[C@]5(CC)C=CCN6CC[C@]43[C@@H]65)C2)C1 [Vinblastine], COc1cc2c(N3CCN(C(=O)Nc4ccc(OC(C)C)cc4)CC3)ncnc2cc1OCCCN1CCCCC1 [Tandutinib] is higher in “percent difference in area” value: -27.2% for the first, -4.18% for the second.

Going from COc1cc2nccc(Oc3ccc(NC(=O)Nc4cc(C)on4)c(Cl)c3)c2cc1OC [Tivozanib] to COc1cc2nccc(Oc3ccc(NC(=O)NC4CC4)c(Cl)c3)c2cc1C(N)=O, the “percent difference in area” value falls from 7.69% to 5.17%.

Compared with CCN(CC)C(=S)SSC(=S)N(CC)CC [Disulfiram], CCC(C)SSc1ncc[nH]1 (stereo not given) is higher in “percent difference in area” value: -27.1 ± 6.8% for the first, 3.05% for the second.

First: CO[C@H]1/C=C\C=C(/C)C(=O)NC2=CC(=O)C(NCCN(C)C)=C(C[C@@H](C)C[C@H](OC)[C@H](O)[C@@H](C)/C=C(\C)[C@@H]1OC(N)=O)C2=O
Second: COc1cccc2c1C(=O)c1c(O)c3c(c(O)c1C2=O)C[C@@](O)(C(=O)CO)C[C@@H]3O[C@H]1C[C@H](N)[C@@H](O)[C@H](C)O1 [Epirubicin_HCl]
The “percent difference in area” value of the first is lower: -30.8% for the first, -23.5% for the second.

First: Nc1nc(F)nc2c1ncn2[C@@H]1O[C@H](COP(=O)(O)O)[C@@H](O)[C@@H]1O [Fludarabine_Phosphate]
Second: CN(Cc1cnc2nc(N)nc(N)c2n1)c1ccc(C(=O)N[C@@H](CCC(=O)O)C(=O)O)cc1 [Methotrexate]
The “percent difference in area” value of the first is lower: -16.9% for the first, -7.17% for the second.

First: COc1ccc(C2=N[C@H](c3ccc(Cl)cc3)[C@H](c3ccc(Cl)cc3)N2C(=O)N2CCNC(=O)C2)c(OC(C)C)c1 [Nutlin3b]
Second: CC(=O)N1CCN(c2ccc(OCC3COC(Cn4ccnc4)(c4ccc(Cl)cc4Cl)O3)cc2)CC1 (stereo not given) [Ketoconazole]
The “percent difference in area” value of the first is higher: 2.03% for the first, -8.22% for the second.

First: O=C(c1ccc(OCCN2CCCCC2)cc1)c1c(-c2ccc(O)cc2)sc2cc(O)ccc12 [Evista]
Second: CN1CCCN(C(=O)c2cccc(-c3ccc(/C=C4/C(=O)Nc5ccc(Cl)cc54)o3)c2)CC1
The “percent difference in area” value of the first is higher: 2.48% for the first, -26.8% for the second.

Going from CCN1CCN(Cc2ccc(-c3cc4c(N[C@H](C)c5ccccc5)ncnc4[nH]3)cc2)CC1 to CO[C@@H](C(=O)N1Cc2[nH]nc(NC(=O)c3ccc(N4CCN(C)CC4)cc3)c2C1)c1ccccc1 [Danusertib], the “percent difference in area” value falls from -3.13% to -17.3%.

First: O=C(Nc1cccc(C(F)(F)F)c1)Nc1cc(S(=O)(=O)NC2CC2)ccc1-c1ccsc1
Second: CNC(=O)c1cc(Oc2ccc(NC(=O)Nc3ccc(Cl)c(C(F)(F)F)c3)c(F)c2)ccn1 [Regorafenib]
The “percent difference in area” value of the first is lower: -8.01% for the first, -5.08% for the second.

Going from COc1cc(OC)c(/C=C/S(=O)(=O)Cc2ccc(OC)c(NCC(=O)O)c2)c(OC)c1 [Rigosertib] to C=CS(=O)(=O)NC1CCN(C(=O)CNc2cc(I)c(Cl)cc2OC)CC1 [KRas_G12C_inhibitor_9], the “percent difference in area” value rises from -46.7% to -1.74%.

Going from CC(NC(=O)c1ccccc1/N=C/c1c(O)ccc2ccccc12)c1ccccc1 (stereo not given) [Sirtinol] to CC(C)n1c(/C=C/C(O)CC(O)CC(=O)O)c(-c2ccc(F)cc2)c2ccccc21 (stereo not given) [Fluvastatin_sodium], the “percent difference in area” value falls from -4.04% to -8.4%.

Going from C#Cc1cccc(Nc2ncnc3cc(OC)c(OCCCCCCC(=O)NO)cc23)c1 to CN(C)C/C=C/C(=O)Nc1cc2c(Nc3ccc(F)c(Cl)c3)ncnc2cc1O[C@H]1CCOC1 [Afatinib], the “percent difference in area” value falls from 8.57% to 2.93%.

First: O=C(NOC[C@H](O)CO)c1ccc(F)c(F)c1Nc1ccc(I)cc1F
Second: CC(C)C[C@H](NC(=O)CNC(=O)c1cc(Cl)ccc1Cl)B(O)O
The “percent difference in area” value of the first is higher: -8.94% for the first, -12.2% for the second.

First: CN(c1ncccc1CNc1nc(Nc2ccc3c(c2)CC(=O)N3)ncc1C(F)(F)F)S(C)(=O)=O
Second: O=C(NCCCNc1nc(Nc2cccc(NC(=O)N3CCCC3)c2)ncc1I)c1cccs1
The “percent difference in area” value of the first is lower: -16.2% for the first, -9.09% for the second.

First: Cn1cnc([N+](=O)[O-])c1Sc1ncnc2[nH]cnc12 [Azathioprine]
Second: COc1c(C)cnc(Cn2cnc3c(Cl)nc(N)nc32)c1C
The “percent difference in area” value of the first is lower: -50.6% for the first, -26.2% for the second.

Going from COc1cc2c(cc1O)CC[C@@H]1[C@@H]2CC[C@]2(C)[C@@H](O)CC[C@@H]12 [2_Methoxyestradiol] to CCc1c2c(nc3ccc(OC(=O)N4CCC(N5CCCCC5)CC4)cc13)-c1cc3c(c(=O)n1C2)COC(=O)[C@]3(O)CC [Irinotecan], the “percent difference in area” value falls from 6.52% to -12.2%.

Going from Nc1ccccc1NC(=O)c1ccc(CNC(=O)OCc2cccnc2)cc1 [Entinostat] to O=C(Nc1cccnc1)N1CCC(Cc2cccc(Oc3ccc(C(F)(F)F)cn3)c2)CC1, the “percent difference in area” value falls from -2.21% to -4.77%.

Going from CC(C)C[C@H](NC(=O)[C@H](Cc1ccccc1)NC(=O)c1cnccn1)B(O)O [Bortezomib] to COc1cccc(-c2cc(F)ccc2[C@H]2Cc3nc(N)nc(C)c3C(=O)N2)n1, the “percent difference in area” value rises from -29.8% to -28.8%.
